Out of some 310,000 compounds screened, about 1,200 (0.39%) were called active. No rule for the calls is given here. The list is a sample of the results. Potency and affinity values are given separately.
What follows are compounds tested against Large T antigen (Simian virus 40) (UniProt P03070) (assay: SV40 large T antigen inhibitors, biochemical (AID 1903)). Settings: SV40 large T antigen ATPase/helicase inhibition assay; at 20 µM; stronger effect = higher value.
Large T antigen (Simian virus 40), sequence (P03070 whole entry, looked up): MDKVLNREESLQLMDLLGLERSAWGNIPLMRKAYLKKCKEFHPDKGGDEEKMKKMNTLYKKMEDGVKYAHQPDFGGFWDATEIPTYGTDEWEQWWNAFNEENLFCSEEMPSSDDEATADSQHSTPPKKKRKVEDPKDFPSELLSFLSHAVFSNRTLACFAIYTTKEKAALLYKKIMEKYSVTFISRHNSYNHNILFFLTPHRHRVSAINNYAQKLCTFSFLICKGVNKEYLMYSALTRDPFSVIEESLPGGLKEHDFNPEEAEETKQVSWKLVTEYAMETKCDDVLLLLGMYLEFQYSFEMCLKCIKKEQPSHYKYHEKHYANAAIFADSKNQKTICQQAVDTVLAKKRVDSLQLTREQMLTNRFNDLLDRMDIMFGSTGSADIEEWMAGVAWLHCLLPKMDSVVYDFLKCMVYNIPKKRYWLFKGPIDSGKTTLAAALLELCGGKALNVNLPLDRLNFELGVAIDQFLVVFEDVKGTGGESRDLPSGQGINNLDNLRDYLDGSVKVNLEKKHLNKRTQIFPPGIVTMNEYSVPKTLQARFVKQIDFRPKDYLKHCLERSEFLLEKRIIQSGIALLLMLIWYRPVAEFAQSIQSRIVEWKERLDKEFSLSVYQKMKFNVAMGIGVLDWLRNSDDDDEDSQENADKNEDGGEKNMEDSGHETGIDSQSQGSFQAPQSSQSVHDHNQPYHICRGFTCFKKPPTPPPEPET

inhibition, inactive:
COc1ccccc1N1C(=O)C2CC(C)=C(C)CC2C1=O (stereo not drawn) 6.96%, COc1ccccc1N1C(=O)CC(Sc2nc(C)cc(C)n2)C1=O (stereo not drawn) 5.59%, CCCCOc1ccc(C2(C)NC(=O)NC2=O)cc1 (stereo not drawn) 3.93%, COc1ccc(S(=O)(=O)N(CC(=O)NCc2ccncc2)c2ccc(C)cc2)cc1OC 7.04%, CN(CC(=O)Nc1ccc(F)cc1)C(=O)COC(=O)Cc1cccs1 8.61%, O=C(C1=NN[C@@H]2C(=O)N(c3cccc(F)c3)C(=O)[C@H]12)C(c1ccccc1)c1ccccc1 1.36%, Cn1cc(C(=O)c2cccc(Cl)c2)cc1/C=N\O -2.98%, CC(=O)c1ccc(OC(=O)CN2C(=O)c3ccccc3C2=O)cc1 14.1%, Oc1ccccc1N1CCN(C(=S)NCCc2ccccc2)CC1 7.92%, S=C(NCCc1ccccc1)N1CCCC1 7.81%, O=C(NC(=S)N1CCN(c2ccc(F)cc2)CC1)c1cccs1 1.9%, O=C(CCC(=O)N1CCN(c2cccc(Cl)c2)CC1)c1cccs1 1.82%, O=C(NC(=S)N1CCCCC1)c1cccs1 9.19%, O=S(=O)(c1cccs1)N1CCN(c2ccc(Cl)cc2)CC1 2.25%, CC(=O)c1ccc(N2CCN(C(=O)CCC(=O)c3cccs3)CC2)cc1 4.57%, O=S(=O)(c1cccs1)N1CCN(c2ccccc2)CC1 1.66%, CN1CCN(CCc2nc3cc(NC(=O)COc4ccc([N+](=O)[O-])cc4)ccc3n2C)CC1 16.7%, O=C(NCC1CCCO1)c1cn(-c2ccccc2)nc1-c1ccc(F)cc1 (stereo not drawn) 27.6%, COc1cc(S(=O)(=O)N2CCOCC2)cc(C(=O)c2nccn2C)c1OC -1.37%, CN(C(=O)COC(=O)CNC(=O)c1ccc(C(C)(C)C)cc1)c1c(N)n(Cc2ccccc2)c(=O)[nH]c1=O 6.23%, COc1cnc(-c2ccccn2)nc1Oc1cccc(Cl)c1 30.5%, Cc1cccc(NC(=O)CN2C(=O)N/C(=C\c3cccn3-c3cccc(C(=O)O)c3)C2=O)c1 3.89%, Cc1ccc(-n2cccc2/C=C2/NC(=O)N(CC(=O)Nc3cccc(C)c3)C2=O)cc1 10.3%, COC(=O)C1CCN(Cc2ccc(C)cc2)CC1 3.14%, N#C/C(=C/Nc1ccccc1F)S(=O)(=O)c1ccc(Cl)cc1 -5.3%, COc1ccc(-c2cnnn2-c2ccc(NC(=O)/C=C/c3ccc(OC)c(OC)c3)cc2)cc1 4.37%, CC(Oc1ccc(Cl)cc1Cl)C(=O)NCCCN(C)C (stereo not drawn) 13.2%, O=C(O)Cc1ccc(O)c(F)c1 11.8%, O=C(O)c1ccc(-c2ccc(OS(=O)(=O)c3ccccc3F)cc2)cc1 -2.26%, CC(=O)Nc1ccc(S(=O)(=O)N2CCN(Cc3cccnc3)CC2)cc1 0.357%, Cc1scc(C(=O)NNC(=S)NCC2CCCO2)c1-c1ccccc1 (stereo not drawn) 11.4%, CCN=c1scc(-c2ccco2)n1/N=C/c1ccc(OC)c(O)c1 19.6%, Cc1nnc(C)n1/N=C/c1ccc(O)cc1 -1.45%, CN=c1scc(-c2cccs2)n1/N=C/c1ccccc1O 6.26%, CN=c1scc(C)n1/N=C/c1ccc(O)c(O)c1O 7.3%, CN=c1scc(C)n1/N=C/c1ccc2c(c1)OCO2 11.5%, CCN=c1scc(-c2ccco2)n1/N=C/c1ccc(O)cc1 11.2%, CC1Oc2ccccc2N(CC(=O)N2CCCC2)C1=O (stereo not drawn) 2.95%, O=C1Cn2c(nc3ccccc32)N1c1ccccc1F 5.32%, Cc1cc[n+](CC(=O)Nc2ccccc2)cc1 -1.49%, COc1ccc(Nc2nc(N)c([N+](=O)[O-])c(NCc3ccccc3)n2)cc1 2.61%, CCCC12CN(C(=O)c3ccc(OC)cc3)CC(C)(CN(C(=O)c3ccc(OC)cc3)C1)C2=O 14.8%, COc1ccc(CONc2ncnc3nonc23)cc1[N+](=O)[O-] 24.5%, O=c1cc(-c2ccc(O)cc2)oc2cc(O)cc(O)c12 5.06%, O=c1c(O)c(-c2ccc(O)cc2)oc2cc(O)cc(O)c12 2.71%, O=c1c(O)c(-c2cc(O)c(O)c(O)c2)oc2cc(O)cc(O)c12 14.3%, O=c1cc(-c2ccccc2)oc2cc(O)cc(O)c12 3.39%, Cc1cccc(/C=C2\CCC(C3CCCC3)C2=O)c1 (stereo not drawn) 1.68%, CCN(CC)C(=O)c1cc(Cl)ccn1 -2.78%, O=C(NCC1CCCO1)c1cc(S(=O)(=O)Nc2ccc(Br)cc2)ccc1Cl (stereo not drawn) -4.53%, COC(=O)C1C(=O)NC(SC)=C(C#N)C1c1ccccc1F (stereo not drawn) 10.2%, CCOC(=O)C1C(=O)NC(SC)=C(C#N)C1c1ccccc1F (stereo not drawn) 13.4%, COc1ccccc1/C=C(/C(=O)OCC(=O)Nc1cc(C)ccc1C)c1ccccc1 5.11%, CC1CN=C(Nc2cccc(S(=O)(=O)N(C)C)c2)S1 (stereo not drawn) 21.1%, CCOC(=O)C(=CNc1ccc(NC2=NCC(C)S2)cc1)C(=O)OCC (stereo not drawn) 12%, Cc1cccc2cc3c(nc12)-c1ccccc1C3=O 7.99%, Cc1ccc(Cl)c(OC(=O)C2CSC3(C)CCC(=O)N23)c1 (stereo not drawn) 28%, CC(C)Sc1nc2ccccc2n1CC(=O)NCc1ccc2c(c1)OCO2 10.4%, O=C(c1cnn(-c2ccccc2)c1)c1ccccc1O -1.98%, O=C(O)/C=C/c1cnn(-c2ccccc2)c1 6.6%, CCN(CC)S(=O)(=O)c1ccc(N=Nc2c(N)[nH]c(=O)[nH]c2=O)cc1 12.4%, O=C(CCn1c(=S)[nH]c2ccccc2c1=O)NCCc1ccccc1 4.97%, O=C(CCn1c(=S)[nH]c2ccccc2c1=O)NCCc1ccc(Cl)cc1 7.2%, CC(=O)NC(CC(=O)N1CCCC1)c1ccccc1 (stereo not drawn) 21.8%, O=C(NCc1ccc2c(c1)OCO2)c1ccc2c(c1)S(=O)(=O)c1ccccc1C2=O 0.8%, Cn1c(=O)oc2cc(S(=O)(=O)NC3CCCCC3)ccc21 -17.1%, Cn1c(=O)oc2cc(S(=O)(=O)NC3CCCCCCC3)ccc21 -1.85%, CCCCC(=O)Nc1ccc(C(=O)NCCc2ccc(S(N)(=O)=O)cc2)cc1 1.78%, N=c1c2c(ncn1Cc1ccco1)Oc1cc(O)ccc1C2c1ccccc1 (stereo not drawn) 26.2%, O=C1NN(c2ccccc2)C(=O)/C1=C/c1cccs1 28.5%, O=C1NN(c2ccccc2)C(=O)/C1=C\c1ccccc1 17.5%, COc1ccc(-c2nc(CS(=O)(=O)CC(=O)NCCCc3ccccc3)c(C)o2)cc1 -0.82%, O=C(OCC(=O)N1CCCc2ccccc21)c1cc(S(=O)(=O)N2CCOCC2)ccc1Cl 15.5%, O=C(COc1ccc2ccccc2c1Br)NCc1ccccn1 9.07%, Cc1cccc(C)c1NS(=O)(=O)c1cc2c3c(c1)CC(=O)N3CCC2 -3.87%, CN(C)c1ccc(NS(=O)(=O)c2cc(Cl)ccc2Cl)cc1 25.6%, Cc1ccc(NS(=O)(=O)c2cc3c4c(c2)CC(=O)N4CCC3)cc1C 7.5%, Cc1ccc(S(=O)(=O)Nc2ccc(N(C)C)cc2)cc1 37.5%, CCN(CC)S(=O)(=O)c1cc(NS(=O)(=O)c2cccc(Cl)c2)ccc1C 2.93%, CN(C)c1ccc(S(=O)(=O)c2ccc(Cl)cc2)cc1 1.2%, O=C(CN1C(=O)C(=O)N(Cc2ccco2)C1=O)c1c[nH]c2ccccc12 28.3%, C=CCc1ccc(OCCOCCOc2ccccc2[N+](=O)[O-])c(OC)c1 -1.8%, C=CCOc1ccc(C2c3c(oc4ccccc4c3=O)C(=O)N2CCCN2CCOCC2)cc1 (stereo not drawn) 10.1%, O=C(COn1nnc2ccc(Cl)cc21)Nc1ccc(F)cc1 19.7%, COc1cc(/C=C2\N=C(C)OC2=O)cc(Cl)c1OC(C)=O 13.6%, CC(=O)NC1CC2CCCC(C1)N2S(=O)(=O)c1cccc(F)c1 (stereo not drawn) 2.38%, COc1ccc(S(=O)(=O)Nc2cccc(-c3ccc4nncn4n3)c2)c(OC)c1 12.4%, Brc1ccc(-c2nc3ncccn3c2NC2CCCCC2)o1 12.4%, Cc1ccc(Nc2c(-c3ccc(C)o3)nc3ncccn23)cc1 33.8%, Cc1ccc(-n2cc(CCCCCCCCC(=O)O)nn2)cc1 8.47%, COc1ccc(/C=N/NC(=O)CN2CCSCC2)c(OC)c1 17.5%, COc1ccc(NC(=O)/C=C/C(=O)O)cc1Cl 4.09%, COC(=O)/C=C/C(=O)Nc1cccc(C(F)(F)F)c1 17.3%, O=C(CCCC(=O)c1ccc(O)cc1)c1ccc(O)cc1 9%, CCCCC(=O)c1ccc(O)cc1 4.42%, COc1ccc(N2CCN(C(=O)C3COc4ccccc4O3)CC2)cc1 (stereo not drawn) 15.2%, O=C(O)CCCC(=O)N(Cc1ccccc1)Cc1ccccc1 8.76%, COc1ccc(OC)c(S(=O)(=O)N2CCC(C(=O)N3CCc4ccccc4C3)CC2)c1 -3.29%

Reference: PubChem BioAssay AID1903 (Southern Research Specialized Biocontainment Screening …, 2009)
